HEK293 tox – cytotoxicity counter-screen for GLP-1 receptor inverse agonists | AID 624418 | HEK293 cAMP-luciferase reporter cells, luminescence, 24 h | 410,000 tested, 0.13% active | Potency, µM (top dose mostly 38.3 µM), for inactives: at the highest dose activity change, negative = inhibition, usual class: inhibitors;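 further: loss of luciferase light is scored as toxicity; on the % scale 0 is the no-effect control and ±100 the full control effect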
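MLSMR compounds, 24 hr on cells at 37 deg C/5% CO2; luminescence after luciferase reagent (12 min RT). Inhibition counted as the undesired cytotoxic outcome.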
BRCA1 expr up – activators of BRCA1 expression | MCF7-BRCA1-FFLuc reporter, luminescence, 48 h; response scale: scaled: vehicle 0%, 10 µM genistein 100% | Potency, µM (top dose mostly 46.1 µM), without a hit: top-dose activation, hits mostly activators | 380,000 tested, 1.1% active | AID 624202; further: nearly all actives have a fitted effect of over 80% in size
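Reporter cells (MCF7, BRCA1 promoter-firefly luciferase) received library compounds across a concentration series for 48 h. End-point luminescence was measured and concentration-effect curves derived after normalization.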
Mito fusion act – blocks mitochondrial division or promotes mitochondrial fusion | S. cerevisiae fusion-defective mutant growth rescue, CellTiterGlo 48 h | Potency, µM (series often up to 46.1 µM), for the others: at the top dose growth rescue (activation), actives largely listed as activators | 320,000 tested, 0.23% active | AID 485298; further: % of control where 0% means no effect; nearly all actives have a fitted effect of over 45% in size
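Yeast fusion mutant, YPEG (non-fermentable carbon), compound, 48 h at 37C non-permissive; CellTiterGlo added, 10 min RT, luminescence read. Rescued growth = division inhibition.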
GLP1R inv ag – acts as inverse agonist at human GLP-1 receptor; P43220; HEK293 GLP-1R CRE-luciferase, luminescence, 24 h; GLP-1R form is constitutively active; Potency, µM (highest dose often 38.3 µM), for the others: at the highest dose activity change, negative = inhibition, actives largely listed as inhibitors; 410,000 tested, 1.6% active; AID 624417; further: on the % scale 0 is the no-effect control and ±100 the full control effect; nearly all actives have a fitted effect of over 55% in size
Target sequence (P43220 whole entry, looked up): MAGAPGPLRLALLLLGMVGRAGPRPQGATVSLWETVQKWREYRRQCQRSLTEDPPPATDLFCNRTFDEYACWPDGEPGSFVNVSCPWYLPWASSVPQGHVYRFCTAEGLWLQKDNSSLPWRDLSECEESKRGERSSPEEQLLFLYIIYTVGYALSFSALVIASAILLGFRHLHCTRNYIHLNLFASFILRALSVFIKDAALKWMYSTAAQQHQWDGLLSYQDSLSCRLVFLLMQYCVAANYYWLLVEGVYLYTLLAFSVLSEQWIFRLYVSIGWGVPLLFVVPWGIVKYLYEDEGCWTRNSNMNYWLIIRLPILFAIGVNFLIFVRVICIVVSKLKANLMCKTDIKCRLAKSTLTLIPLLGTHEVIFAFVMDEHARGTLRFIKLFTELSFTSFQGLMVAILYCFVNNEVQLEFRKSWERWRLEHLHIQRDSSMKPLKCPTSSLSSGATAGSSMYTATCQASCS
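Stable HEK293 clone (constitutively active GLP-1R + cAMP-response luciferase); 200 cells/uL plated, 12 h pre-culture, compound 24 hr, 37 deg C/5% CO2; detection reagent 12 min RT; luminescence.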
GLP1R ag – GLP-1 receptor (human) agonism; 380,000 tested, 0.007% active; Potency, µM (top dose mostly 45.6 µM), for the others: top-dose activation, actives largely listed as activators; HEK293 GLP-1R CRE-luciferase, luminescence, 4-6 h; cells express a hypersensitive GLP-1R form; AID 624172; P43220; further: % of control where 0% means no effect
The depositor's hits bear a star; ? = inconclusive; / = not tested or not shown; [ ] = another dose, or the depositor's remark. Sampled rows, rich in hits. Any-hit rate of the full collection: about 2.8%. The call rests on the fitted dose curve; in most records, active means well fitted curve in the direction sought with a large enough effect; inconclusive means small, poorly fitted or top-dose-only effect, or another doubt; inactive means no such curve, though single readings can be large; an effect the other way counts as inactive or inconclusive. Potency means the concentration at half of the fitted maximal effect.

SMILES | HEK293 tox | BRCA1 expr up | Mito fusion act | GLP1R inv ag | GLP1R ag
CCN(CC)S(=O)(=O)c1cccc(C(=O)N[C@H](C(=O)NCc2ccc(Cl)cc2)C(C)C)c1 | 5% | -26% | 1% | 13µM* | -2%
Nc1nc(SCc2ccc(Cl)cc2)ns1 | -2% | 91% | 27% | 0% | -2%
COc1ccc(N2CCN(C(=O)c3ccc(NC(=O)c4nsc5ccccc45)cc3)CC2)cc1 | -12% | / | / | ? | /
Cc1c(O)c2c(=O)n(-c3ccccc3)c(-c3ccccc3)cc2oc1=O | -1% | -28% | 10µM* | 16% | -9%
CC1CCN(C(=S)c2cn(Cc3ccccc3F)c3ccccc23)CC1 | -23% | -37% | -6% | 10µM* | -1%
Nc1nc(N2CCOCC2)nc(N(c2ccccc2)c2ccccc2)n1 | 0% | 2% | 3% | -6% | -2%
O=C(/C=C/Nc1ccccc1)c1ccc(Oc2ncccn2)cc1 | 4% | 3.5µM* | -1% | 40% | -12%
CC(C)(C)Nc1nc(OCC#N)nc(N2CCCCC2)n1 | 6% | -51% | 28% | ? | 6%
c1csc(CSc2nc3ccccc3s2)c1 | 10% | 7.9µM* | 8% | 8% | 2%
Cc1cccc(NC(=O)N2CCC(CN3CCC(C)CC3)CC2)c1C | 0% | / | / | 9% | /
Cc1[nH]n2c(=O)cc(-c3ccc(Cl)cc3)nc2c1-c1ccccc1 | 98% | -74% | / | 2.8µM* | -16%
O=C(CCNC(=O)c1ccc(Cl)cc1)Nc1cccc(S(=O)(=O)N2CCCCCC2)c1 | -12% | -44% | -13% | 13µM* | 21%
COc1ccc(CC(=O)N/N=C/C=C/c2ccc3c(c2)OCO3)cc1OC | -13% | -16% | 0% | 17% | -8%
CC1(C(=O)O)CCCN1C(=O)c1ccc(Cl)cc1Cl (centres undefined) | -7% | 3% | / | 2% | -5%
CC(OC(=O)c1ccc([N+](=O)[O-])o1)C(=O)Nc1nc(-c2ccc(F)c(F)c2)cs1 (centres undefined) | 6% | 13µM* | 8% | -20% | 0%
CC(=O)N(c1cccc(C)c1)C1SC(=O)N(c2ccccc2)C1=O (centres undefined) | -3% | -6% | 0% | 11% | -15%
O=C(NC1CCCCC1)c1cc2cc(Br)ccc2o1 | -12% | 89% | -2% | -30% | 24%
c1ccc(C(Cc2nc(-c3ccccn3)no2)c2ccccc2)cc1 | 1% | 53% | 20% | 10µM* | -8%
CCCC(C)NC(=O)c1nc(-c2ccccc2)n(-c2ccccc2)n1 (centres undefined) | -1% | -21% | 4% | 8.9µM* | 24%
CC(=O)NCCC1CCCCN1C(=O)c1cc(COc2cc(C)ccc2C)on1 (centres undefined) | -2% | 7.1µM* | -3% | -12% | -1%
COC(=O)c1[nH]c2ccc(C)cc2c1NC(=O)CN1CCN(Cc2ccccc2)CC1 | ? | -39% | 1% | ? | -2%
Cc1ccc(S(=O)(=O)N2c3cc(C)ccc3OCC2C(C)(C)C)cc1 (centres undefined) | ? | -88% | 4% | 5µM* | -11%
CCN1C(=O)CC(N2CCN(c3ccc(Cl)cc3)CC2)C1=O (centres undefined) | -3% | 3% | 3% | 0% | 13%
N#CCCN1CCN(CCC#N)C1=S | -3% | 2% | / | 14% | 2%
Cc1ccc(S(=O)(=O)N(C)CC(=O)N2CCCCCCC2)cc1 | 6% | -1% | 0% | -14% | 21%
SMILES | HEK293 tox | BRCA1 expr up | Mito fusion act | GLP1R inv ag | GLP1R ag
CCSc1nnc(NC(=O)c2ccc3ccccc3n2)s1 | ? | 17% | 1% | 5µM* | -19%
Cc1ccccc1Cn1c(C)nc2ccccc21 | 1% | -27% | -6% | ? | -4%
Cc1nc2ccccc2nc1N1CCCCC1 | 7% | 1% | -3% | -12% | 3%
CCOc1ccc(NS(=O)(=O)c2ccc(NS(C)(=O)=O)cc2)cc1 | -9% | 1% | 1% | -11% | 5%
C=CCNC(=O)c1ccc(-c2nc(-c3ccc(Cl)cc3Cl)cs2)cc1 | -16% | 11µM* | 2% | 0% | -13%
CN1C(=O)CC(NNC(=O)c2ccc(Cl)cc2)C1=O (centres undefined) | -3% | 3%[1.84 µM] | 1% | 5% | 0%
O=C(CN1C(=O)NC2(CCc3ccccc32)C1=O)c1ccc(Cl)cc1 (centres undefined) | 0% | -15% | 11% | ? | 16%
Cc1cccc(OCC(=O)N2CCC(c3ccccc3)C2)c1 (centres undefined) | 10% | 7.9µM* | -8% | 2% | 0%
Cc1ccc(S(=O)(=O)NCC(=O)N(CC2CCCO2)C(C(=O)NC2CCCC2)C(C)C)cc1 (centres undefined) | 10% | -13% | 3% | 12% | -2%
CCOC(=O)C1(CCOc2ccccc2)CCN(Cc2cccc(OCCO)c2)CC1 | 3% | -37% | -6% | ? | 0%
O=C(OCc1ccccc1)c1ccccc1 | 2% | 2% | / | 5% | 10%
CCCOC1CCCN(C(=O)c2ccc(OC3CCN(C(=O)COC)CC3)cc2)C1 (centres undefined) | 10µM* | 5% | 0% | 11µM* | -6%
CCCCCCCCCCCCN1C/C(=C\C(=O)OCC)c2ccccc2S1(=O)=O | ? | 0% | -4% | ? | -4%
CN(c1nc2c(c(=O)n(C)c(=O)n2C)n1CC(=O)c1ccccc1)C1CCCCC1 | -25% | -14% | 22% | 7.9µM* | 18%
CCCOC(=O)c1ccc(Oc2cn[nH]c2-c2ccc(OCC)cc2O)cc1 | ? | -94% | 24% | 10µM* | -26%
CCN(CC)CC(=O)Nc1sc(C)cc1C(=O)c1ccc(C)cc1 | -1% | -29% | -8% | 10µM* | 2%
COC(=O)c1nn(-c2ccc(OC)cc2)c(=O)cc1Oc1ccccc1 | 15% | -12% | -3% | 6% | -10%
Nn1c(SCc2c(F)cccc2F)nnc1-c1ccccn1 | 0% | 5.6µM* | -1% | -16% | 6%
COc1ccc(C(=O)Nc2ccc(N3CCN(C)CC3)cc2)cc1 | 3% | 2.2µM* | 1% | 13% | 7%
CC1SCC(NC(=O)c2ccc(Cl)cc2)CS1 (centres undefined) | -8% | 11µM* | -4% | 9% | 16%
O=C(Nc1nnc(Cc2ccccc2)s1)c1cccs1 | -10% | ? | -2% | 1% | -5%
O=C(Oc1coc(CSc2ncccn2)cc1=O)c1cccc([N+](=O)[O-])c1 | -4% | -18% | 2% | 20% | 0%
c1cncc(CSc2ccc(-c3ccc4c(c3)OCO4)nn2)c1 | -7% | 5.6µM* | 1% | -41% | 17%

Screens deposited in PubChem by National Center for Advancing Translational Sciences (NCATS).
